# This is part of a sample that, as a whole, favours compounds with a hit. Of some 83,000 tested, about 20% had one in any assay.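 For each line, cells grew in 96-well plates with the test compound present at a single concentration for 48 hours.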 Unmarked numbers belong to inactive results. Activity calls are given as the source filed them. How the source made its calls: active means growth percent below 10; inactive means the rest.
# System: OVCAR-8 ovarian
# Assay: NCI-60 one-dose screen, 48 h (100 = growth as untreated, 0 = no growth, -100 = all killed)
# Settings: 10 µM
row,SMILES,growth
1,O=C1/C(=C/c2ccc(O)cc2)Oc2ccc(Cl)cc21,79.4%
2,COc1cc(C(=O)n2nc(N)c3c(C)cc(C)nc32)cc(OC)c1OC,84.4%
3,C#Cc1ccc(-n2c(/C=C/c3cc(OC)c(OC)c(OC)c3)nc3ncccc3c2=O)cc1,75.1%
4,Oc1ccccc1-c1nnc(Cn2c(Cc3cccc4ccccc34)nc3ccccc32)o1,101%
5,COc1ccc(C2C=C(c3ccc(Cl)c(Cl)c3)N=C3SC(C)=CN32)cc1 (stereo not drawn),94%
6,CCOc1nc(-c2ccccc2)cc2c(O)c(C(=O)NC(C)C)[nH]c(=O)c12,103%
7,S=c1c2ncccc2c(-c2ccccn2)nn1Cc1ccccn1,106%
8,Nc1cc(O)cc(O)c1,104%
9,COc1c(-c2c3sc(=O)[nH]c3nc3c2c(=O)[nH]n3C(C)C)cc2c(c1OC)OCO2,98.8%
10,Cc1c(C(=O)N[C@H](CO)Cc2ccccc2)[nH]c2ccc(Cl)cc2c1=O,96.6%
11,COc1cc(Cn2c(-c3ccccc3)c(Cl)c3c2-c2oncc2CC3)cc(OC)c1,92.8%
12,CCOC(=O)CNC(=O)Nc1ccc(Oc2ccc(NC(=O)NCC(=O)OCC)cc2)cc1,98.4%
13,c1ccc(CNc2nc(Nc3ccc(-c4nc5ccccc5[nH]4)cc3)c3cn[nH]c3n2)cc1,-12.5% (active)
14,c1ccc(COCC[P+](c2ccccc2)(c2ccccc2)c2ccccc2)cc1,3.8% (active)
15,CCOC(=O)C1=C(Nc2ccc(OC)cc2)C(N)=NC1=N,54.5%
16,NC(=O)C1CCCN(Cc2c[nH]c3ccccc23)C1 (stereo not drawn),98.3%
17,CC(=O)n1nc(C(=O)OC(C)(C)C)c2cc(F)c(F)cc21,105%

row,SMILES,growth
1,Cc1cc(Cl)ccc1Nc1nc(C(F)(F)F)ccc1C(=O)N/N=C/c1ccccc1Cl,21.7%
2,CN1/C(=C\C(I)C(I)C2=[N+](C)c3ccccc3C2(C)C)C(C)(C)c2ccccc21 (stereo not drawn),7.15% (active)
3,N#C/C(=C/c1cc([N+](=O)[O-])ccc1Cl)C(N)=O,82.5%
4,CCCCCCCCCCCC(=O)NCCCN(C)C,93.7%
5,CCc1nn2c(-c3cc(OC)c(OC)c(OC)c3)c(-c3cc(OC)c(OC)c(OC)c3)nc2s1,95.6%
6,CCN1CCN(c2nc(NNC(=O)c3cccc(OC)c3)nc(N3CCN(C(c4ccccc4)c4ccccc4)CC3)n2)CC1,65%
7,CCCCOCCOCCOCc1cc2c(cc1Br)OCO2,97.8%
8,CCCCCCCCCCCCCC[n+]1ccccc1,-68.7% (active)
9,Cc1cc(C)c2nc(C)c(C)[n+]([O-])c2c1,94%
10,Clc1cc(Cl)c(OCCCCCCN2CCNCC2)c(Cl)c1,76%
11,COc1ccc(NC(=O)c2sc3nc4c(cc3c2N)C(O)CCC4)cc1 (stereo not drawn),101%
12,Cc1cc(C(C)(C)CC(C)(C)C)ccc1OCCOCC[N+](C)(C)Cc1ccccc1,18.7%
13,COc1cc(C2C(C#N)=C(c3c[nH]c4ccccc34)Nc3nc(N)[nH]c(=O)c32)cc(OC)c1OC (stereo not drawn),99.1%
14,COCCOC(=O)NC(=O)Nc1ccc(/C(=N/O)c2ccc(Cl)cc2)cc1,4.12% (active)
15,CCN(CCCNC(=O)Cc1cc(=O)oc2cc(N(C)C)ccc12)CCNc1ccnc2cc(Cl)ccc12,83.9%
16,CC(C)c1ncc(CO)n1Cc1c(Cl)cccc1Cl,105%

# — PubChem BioAssay (NCI)
